According to PubChem BioAssay (NCI):
Compounds without any hit were thinned out: in the full panel of roughly 83,000, 20% have a hit.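 Each cell line was grown in a 96-well plate and treated with one concentration of compound for 48 hours. Values below 10 were considered active.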 Values without a mark were called inactive. Calls of active or inactive are those of the source.

Key:
Experiment in all cases: NCI-60 one-dose screen, 48 h (100 = growth as untreated, 0 = no growth, -100 = all killed)
Settings in all cases: 10 µM unless noted
NCI-H23 lung = system: NCI-H23 lung
NCI-H226 lung = system: NCI-H226 lung
NCI-H322M lung = system: NCI-H322M lung
HOP-62 NSCLC = system: HOP-62 NSCLC
NCI-H460 lung = system: NCI-H460 lung
HOP-92 NSCLC = system: HOP-92 NSCLC
NCI-H522 lung = system: NCI-H522 lung
A549/ATCC NSCLC = system: A549/ATCC NSCLC
786-0 renal = system: 786-0 renal
COLO 205 colon = system: COLO 205 colon
DU-145 prostate = system: DU-145 prostate
K-562 leukemia = system: K-562 leukemia
MALME-3M melanoma = system: MALME-3M melanoma
MDA-MB-231 breast = system: MDA-MB-231 breast
SF-268 CNS = system: SF-268 CNS
SF-295 CNS = system: SF-295 CNS
SF-539 CNS = system: SF-539 CNS
M14 melanoma = system: M14 melanoma
UACC-257 melanoma = system: UACC-257 melanoma

Row | SMILES | growth (NCI-H23 lung) [%] | growth (NCI-H226 lung) | growth (NCI-H322M lung) [%] | growth (HOP-62 NSCLC) | growth (NCI-H460 lung) | growth (HOP-92 NSCLC) | growth (NCI-H522 lung) | growth (A549/ATCC NSCLC) [%] | growth (786-0 renal) [%] | growth (COLO 205 colon) | growth (DU-145 prostate) | growth (K-562 leukemia) | growth (MALME-3M melanoma) [%] | growth (MDA-MB-231 breast) | growth (SF-268 CNS) [%] | growth (SF-295 CNS) | growth (SF-539 CNS) | growth (M14 melanoma) | growth (UACC-257 melanoma) [%]
1 | COC(=O)[C@@H](C)C[C@H](Cc1ccc(F)cc1)NC(=O)c1csc([C@@H](C[C@H](C(C)C)N(C)C(=O)[C@@H](NC(=O)[C@H]2CCCCN2C)C(C)C)OC(C)=O)n1 | 35.2 | 27.3% | 38 | 6.77% (active) | 6.06% (active) | 26.7% | -13.9% (active) | 16.6 | 13.2 | -68.8% (active) | 13.5% | 8.92% (active) | 47 | 4.87% (active) | 27 | 8.69% (active) | -6.38% (active) | -5.96% (active) | –
2 | O=C(O)C(O)C(O)C1[O][Sb]([c]2ccc([N+](=O)[O-])cc2)[O]C1CO (configuration not stated) | 101 | 93.4% | 102 | 110% | 100% | 102% | 94.6% | 94.4 | 104 | 115% | 116% | 99.6% | 116 | 99.3% | 106 | 101% | 102% | 106% | 95.7
3 | CN(C)C(=O)Oc1ccccc1-c1ccccc1 | 102 | 96.4% | 111 | 98.6% | 109% | 95.7% | 101% | 87.7 | 106 | 103% | 111% | 89.5% | 110 | 110% | 102 | 97.4% | 103% | 103% | –
4 | O=C1OCC2=C1C(c1ccccc1)c1cc3c(cc1N2)OCO3 (configuration not stated) | 16.1 | -9.94% (active) | 46.9 | 15% | 5.45% (active) | 30.8% | -40.3% (active) | 12.6 | 15.9 | -65.7% (active) | -36.2% (active) | 14.5% | 58 | -1.65% (active) | 10.4 | 6.68% (active) | 4.21% (active) | 10% | 35.2
5 | O=C1C=C(N2C3C4CCC(C4)C32)C(=O)C=C1c1ccccc1 (configuration not stated) | 106 | 107% | 107 | 108% | 90.2% | 96.9% | 51% | 94.9 | 102 | 115% | 105% | 32.9% | 55.4 | 76.6% | 89.6 | – | 96.5% | 111% | 73.1
6 | COC(=O)C12CC(NC(=O)c3csc([C@@H](C[C@H](C(C)C)N(C)C(=O)[C@@H](NC(=O)[C@H]4CCCCN4C)C(C)C)OC(C)=O)n3)(C1)C2 | 23.9 | 10.6% | 41.9 | 6.07% (active) | 5.4% (active) | 52.8% | -23.6% (active) | 16.6 | 18.2 | -60.1% (active) | 16.6% | 12% | 54.4 | 11.9% | 22.9 | -11.2% (active) | -29.9% (active) | 2.68% (active) | –
7 | C=C1[C@@H](C)[C@H]2[C@H](Cc3ccccc3)NC(=O)[C@]23[C@@H](O)/C=C/[C@@](C)(O)C(=O)[C@@H](C)C/C=C/[C@H]3[C@@H]1O | 68.2 | 50.4% | 92.2 | 5.91% (active) | 69.3% | -9.38% (active) | 28% | 37.7 | 20.1 | -17.8% (active) | 82.9% | 52% | 62.5 | 32.9% | 24.5 | 39.2% | 21.9% | 68.8% | –
8 | ClCCN(CCCl)c1nc(Cl)c(C2CC(c3ccccc3)=NN2c2cc(Cl)cc(Cl)c2)s1 (configuration not stated) | 99.7 | 99.6% | 97.8 | 111% | 99.3% | 113% | 97.6% | 94.7 | 100 | 121% | 107% | 99.1% | 103 | 98.7% | 96.7 | 107% | 101% | 108% | 95.9
